Compound activity: PubChem BioAssay, several laboratories
Rows were chosen to be rich in hits. Some 1.5% of all compounds tested hit in one or more screens of this group.
TPT1 inhibitor: Candida albicans TPT1 enzyme inhibitors, primary screen, biochemical, fluorescence polarization; inhibition, % at 5 µM; recombinant caTPT1, FP RNA substrate dephosphorylation; hit rate 0.81% among 300,000; tRNA 2'-phosphotransferase TPT1 (Candida albicans SC5314);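 active = inhibition above the mean of all tested compounds plus 3 SD, set per screening campaign, cut at about 24% in these data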;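 also: plate controls were DMSO alone for no effect and ferristatin control at 100 nM for full effect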
IDE cell activ: human IDE activators in live cells, primary screen, fluorescence polarization, HEK cells, FAbeta-B substrate. hit rate 0.073% among 340,000. AID 493087, 2011. FAbeta-B cleavage; 0% vehicle, 100% cell-free pure enzyme wells. Insulin-degrading enzyme (Homo sapiens), P14735. activation, % at 5.96 µM;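 active = activation above the mean of all tested compounds plus 3 SD, set per screening campaign, cut at about 17% in these data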
Target sequence (P14735 whole entry, looked up): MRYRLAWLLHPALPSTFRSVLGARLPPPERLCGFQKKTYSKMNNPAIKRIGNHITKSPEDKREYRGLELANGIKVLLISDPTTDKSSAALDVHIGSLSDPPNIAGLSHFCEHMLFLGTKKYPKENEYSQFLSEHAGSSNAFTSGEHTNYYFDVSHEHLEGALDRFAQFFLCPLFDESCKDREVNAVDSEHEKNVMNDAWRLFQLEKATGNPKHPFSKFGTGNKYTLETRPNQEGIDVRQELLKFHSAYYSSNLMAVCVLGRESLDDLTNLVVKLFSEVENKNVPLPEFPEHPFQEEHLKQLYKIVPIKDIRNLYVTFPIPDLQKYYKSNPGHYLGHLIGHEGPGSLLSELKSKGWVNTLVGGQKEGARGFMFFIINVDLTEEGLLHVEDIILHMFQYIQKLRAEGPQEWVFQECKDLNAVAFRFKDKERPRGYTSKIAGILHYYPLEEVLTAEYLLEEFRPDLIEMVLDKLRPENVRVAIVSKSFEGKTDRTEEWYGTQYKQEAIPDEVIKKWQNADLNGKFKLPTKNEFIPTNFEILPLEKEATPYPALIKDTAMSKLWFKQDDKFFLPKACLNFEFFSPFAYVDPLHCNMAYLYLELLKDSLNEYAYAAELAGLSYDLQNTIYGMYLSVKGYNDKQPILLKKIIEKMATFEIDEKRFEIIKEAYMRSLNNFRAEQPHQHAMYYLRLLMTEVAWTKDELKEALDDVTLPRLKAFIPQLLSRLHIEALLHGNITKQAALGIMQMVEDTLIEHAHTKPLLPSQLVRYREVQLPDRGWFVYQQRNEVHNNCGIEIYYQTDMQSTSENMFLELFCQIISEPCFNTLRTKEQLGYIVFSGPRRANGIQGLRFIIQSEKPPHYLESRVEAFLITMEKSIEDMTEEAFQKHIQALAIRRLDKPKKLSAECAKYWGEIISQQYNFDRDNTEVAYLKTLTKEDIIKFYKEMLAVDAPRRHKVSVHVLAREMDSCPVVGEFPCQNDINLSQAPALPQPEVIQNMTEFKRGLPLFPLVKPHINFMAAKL
RTF Ca sens inh: cardiac RTF calcium sensitivity inhibitors, primary screen, biochemical, IANBD-TnC fluorescence, EC70 calcium; Troponin I, cardiac muscle (Homo sapiens) + Troponin T, cardiac muscle (Homo sapiens) + …; IANBD-labeled cardiac RTF, Ca2+ fluorescence; inhibition, % at 7.15 µM; hit rate 0.12% among 340,000; AID 493244, 2011;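 active = inhibition above the mean inhibition of all tested compounds plus 3 SD, cut at about 17% in these data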;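 also: assay run at fixed EC70 calcium of 1.6 mM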
CRFBP-R2 agonist: agonists of CRF-BP/CRF-R2 complex, primary screen, cell-based, HEK293, calcium dye fluorescence, uHTS. CRF-binding protein / CRF receptor 2 complex (human). calcium dye fluorescence (FLIPR); percent of saturating CRF peptide response. activation, % at 13.2 µM. hit rate 0.46% among 350,000;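 active = activation of at least 50%, plus an integration ratio under a set limit after plate pattern correction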;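 also: plate controls were neutral control wells without compound for no effect and CRF at EC100 for full effect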
cardiac RTF act: cardiac RTF calcium sensitivity activators, primary screen, biochemical, IANBD-TnC fluorescence, EC20 calcium. IANBD-labeled TnC RTF fluorescence at EC20 calcium; 0% EC20 calcium, 100% full calcium. Troponin I, cardiac muscle (Homo sapiens) + Troponin T, cardiac muscle (Homo sapiens) + …. AID 493008, 2010. hit rate 0.24% among 340,000. activation, % at 7.2 µM;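 active = activation above the mean over all tested compounds plus 3 SD, cut at about 30% in these data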;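 also: rise in fluorescence read as greater calcium sensitivity of cardiac thin filaments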
IDE inh: human IDE inhibitors in live cells, primary screen, fluorescence polarization, HEK cells, FAbetaB substrate | FAbetaB cleavage | inhibition, % at 5.59 µM | hit rate 0.41% among 320,000 | AID 434962, 2010;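 active = percent inhibition above the average of all tested compounds plus 3 SD, set per screening campaign, cut at about 16% in these data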;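 also: IDE supplied by intact live HEK cells; FP after avidin binding of uncleaved biotin substrate so inhibition keeps polarization high; 0% = DMSO wells and 100% = 60 µM reference IDE inhibitor Ii1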
An asterisk follows results filed as active; / = no result given.

SMILES	TPT1 inhibitor	IDE cell activ	RTF Ca sens inh	CRFBP-R2 agonist	cardiac RTF act	IDE inh
CC1(c2ccc(OC(F)F)cc2)NC(=O)N(CC(=O)Nc2cccc(F)c2)C1=O (stereo not given)	1	4	5	136*	-1	-2
O=C1c2ccccc2C(=O)C1c1ccnc2ccccc12	11	3	-10	1	0	-5
CC/C(=C(/CC)c1ccc(O)cc1)c1ccc(O)cc1	-2	1	18*	0	-4	-4
NC(=O)c1ccsc1NC(=O)COC(=O)Cc1ccccc1[N+](=O)[O-]	/	/	/	-1	/	/
CC(C(=O)NN)c1ccc([N+](=O)[O-])cc1 (stereo not given)	-1	7	-7	-4	-2	2
CC(=O)N1CCOC12CCN(Cc1ccccc1)CC2	/	/	/	8	/	/
O=C(O)Cc1sc(Nc2ccccc2)nc1-c1ccc(Cl)cc1	-3	2	-3	0	-2	1
O=C1C2C3C=CC(C3)C2C(=O)N1c1ccc2ccccc2n1 (stereo not given)	-1	1	2	-1	-3	1
CCOc1ccc(N/C(N)=N/c2nc(C)cc(C)n2)cc1	1	-3	-10	141*	-3	3
C#CCOCCOCCOCCNc1nc(N2CCN(C(=O)CCCCCCCCCCNC(=O)Cn3cc(C[C@@H](C)O)nn3)CC2)nc(N2CCN(C(=O)CCCCCCCCCCNC(=O)[C@@H]([C@H](C)O)n3cc(C)nn3)CC2)n1	-2	3	0	4	11	4
Clc1cccc(-c2ccc(/C=N/n3cnnc3)o2)c1	-4	9	4	-3	1	-1
CCCCc1cc(O)c(CCCC)c(O)c1	-5	-4	0	100*	-4	4
COc1cc(C(F)(F)F)ccc1C(=O)NCCc1ccco1	-4	4	-9	-6	0	7
CCC(C)(C)n1nnnc1C(c1ccc2ncccc2c1)N1CCN(c2ccc(O)cc2)CC1 (stereo not given)	0	2	1	1	-4	1
CN(C)c1ccc(/C=C/C(O)=C2/C(=O)N(C)C3(C)CC2c2ccccc2O3)cc1 (stereo not given)	188*	/	/	/	/	42*
CN(C)CCNc1ccc2nnn3c4ccc(O)cc4c(=O)c1c23	/	5	-3	2	-1	/
N#C/C(=C(/O)COC(=O)c1ccccc1O)c1nc2ccccc2s1	8	-6	-20	79*	16	-4
O=[N+]([O-])c1ccc(/C=N/Nc2nc(NCc3ccccc3)nc(N3CCOCC3)n2)cc1	0	-2	3	0	-3	2
O=C1C(Cl)=C(NCc2ccco2)C(=O)c2ccccc21	/	1	-3	-3	-3	/
CN1/C(=C\C(=O)Nc2ccc(Cl)cc2)C(C)(C)c2ccccc21	3	3	-12	0	-7	-1
N#Cc1c(-c2ccc(Cl)cc2)c2c([nH]c1=O)-c1ccccc1OC2	-4	-1	2	-1	0	16*
O=C(Nc1cc(C(F)(F)F)cc(C(F)(F)F)c1)Nc1cnn(-c2ccc([N+](=O)[O-])cc2)c1C(F)(F)F	-6	3	-2	58*	-4	3
O=C(Nc1ncc(S(=O)(=O)c2ccc([N+](=O)[O-])cc2)s1)c1cccc2ccccc12	-2	2	-8	112*	2	-2
CCN(CC)c1ccc2c(-c3ccc(S(=O)(=O)O)cc3S(=O)(=O)[O-])c3ccc(=[N+](CC)CC)cc-3oc2c1	-138	27*	-336	55*	248*	-56
O=C1NC(=S)S/C1=C\c1ccc(SCc2ccco2)o1	90*	-7	50*	2	-30	-6
COC(=O)c1ccc(NC(=O)CSc2ccc(-c3ccccn3)nn2)cc1	0	1	-1	1	-2	-3
